# Measured values as given in ChEMBL document CHEMBL2218924, “A broad activity screen in support of a chemogenomic map for kinase signalling research and drug discovery” (Biochem J, 2013).
# Legend:
# [1] = target: T1, Ephrin type-B receptor 1 (Homo sapiens) (UniProt P54762); settings: at 10 µM
# T1 sequence (whole entry): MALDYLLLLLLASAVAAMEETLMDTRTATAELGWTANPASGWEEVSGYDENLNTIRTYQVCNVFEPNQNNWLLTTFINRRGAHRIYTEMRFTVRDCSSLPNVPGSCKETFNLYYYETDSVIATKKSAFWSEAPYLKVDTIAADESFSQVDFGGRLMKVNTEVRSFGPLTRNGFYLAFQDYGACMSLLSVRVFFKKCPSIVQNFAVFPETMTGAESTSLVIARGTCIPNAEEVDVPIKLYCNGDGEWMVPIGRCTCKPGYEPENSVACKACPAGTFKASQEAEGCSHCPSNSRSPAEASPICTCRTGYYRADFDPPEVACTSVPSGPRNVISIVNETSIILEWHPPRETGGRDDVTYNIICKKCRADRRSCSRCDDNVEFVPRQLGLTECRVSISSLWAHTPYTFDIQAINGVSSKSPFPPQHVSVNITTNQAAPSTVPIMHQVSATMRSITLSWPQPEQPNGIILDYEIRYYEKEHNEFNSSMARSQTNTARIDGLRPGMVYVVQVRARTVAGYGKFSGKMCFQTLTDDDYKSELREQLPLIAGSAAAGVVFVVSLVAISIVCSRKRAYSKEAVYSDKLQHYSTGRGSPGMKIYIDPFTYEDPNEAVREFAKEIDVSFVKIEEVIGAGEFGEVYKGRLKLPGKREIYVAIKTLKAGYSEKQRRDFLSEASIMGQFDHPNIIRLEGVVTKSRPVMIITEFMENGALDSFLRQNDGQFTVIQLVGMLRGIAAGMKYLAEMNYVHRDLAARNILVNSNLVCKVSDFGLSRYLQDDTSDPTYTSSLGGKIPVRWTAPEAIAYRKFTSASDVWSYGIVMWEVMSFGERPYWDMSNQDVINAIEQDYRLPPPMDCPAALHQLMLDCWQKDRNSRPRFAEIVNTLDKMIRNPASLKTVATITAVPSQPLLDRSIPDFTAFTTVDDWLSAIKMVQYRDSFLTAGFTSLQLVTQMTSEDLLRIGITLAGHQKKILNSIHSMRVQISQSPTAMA
# [2] = target: T2, Ephrin type-B receptor 2 (Homo sapiens) (UniProt P29323); settings: at 1 µM
# T2 sequence (whole entry): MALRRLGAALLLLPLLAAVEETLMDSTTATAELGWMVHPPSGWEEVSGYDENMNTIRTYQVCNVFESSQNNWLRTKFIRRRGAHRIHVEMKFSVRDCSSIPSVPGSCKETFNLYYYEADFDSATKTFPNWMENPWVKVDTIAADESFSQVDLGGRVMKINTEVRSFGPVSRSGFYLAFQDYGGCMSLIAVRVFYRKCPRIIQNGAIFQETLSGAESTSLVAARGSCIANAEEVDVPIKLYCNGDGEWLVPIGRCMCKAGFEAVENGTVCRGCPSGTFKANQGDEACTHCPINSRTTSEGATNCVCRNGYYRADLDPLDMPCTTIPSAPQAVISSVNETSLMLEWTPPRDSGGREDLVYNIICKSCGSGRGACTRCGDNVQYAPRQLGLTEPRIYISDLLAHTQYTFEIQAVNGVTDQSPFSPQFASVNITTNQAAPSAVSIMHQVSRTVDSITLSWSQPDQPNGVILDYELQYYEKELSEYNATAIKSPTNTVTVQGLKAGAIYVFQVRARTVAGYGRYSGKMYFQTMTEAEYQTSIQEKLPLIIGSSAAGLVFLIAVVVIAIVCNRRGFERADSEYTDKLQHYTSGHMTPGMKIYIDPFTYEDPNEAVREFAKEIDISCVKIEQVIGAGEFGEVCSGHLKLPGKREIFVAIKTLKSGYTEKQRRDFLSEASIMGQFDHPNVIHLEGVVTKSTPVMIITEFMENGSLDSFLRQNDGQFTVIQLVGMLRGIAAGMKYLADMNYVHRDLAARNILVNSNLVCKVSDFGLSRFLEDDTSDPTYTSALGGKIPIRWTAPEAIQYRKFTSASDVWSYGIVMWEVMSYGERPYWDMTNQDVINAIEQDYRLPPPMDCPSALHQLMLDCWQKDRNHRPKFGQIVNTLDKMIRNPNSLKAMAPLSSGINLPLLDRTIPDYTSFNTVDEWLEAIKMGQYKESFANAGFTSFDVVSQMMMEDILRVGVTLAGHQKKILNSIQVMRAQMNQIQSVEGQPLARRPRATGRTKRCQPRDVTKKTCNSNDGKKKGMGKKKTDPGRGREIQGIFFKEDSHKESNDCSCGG
# [3] = target: T2, Ephrin type-B receptor 2 (Homo sapiens); settings: at 10 µM
# [4] = target: T3, Ephrin type-B receptor 3 (Homo sapiens) (UniProt P54753); settings: at 1 µM
# T3 sequence (whole entry): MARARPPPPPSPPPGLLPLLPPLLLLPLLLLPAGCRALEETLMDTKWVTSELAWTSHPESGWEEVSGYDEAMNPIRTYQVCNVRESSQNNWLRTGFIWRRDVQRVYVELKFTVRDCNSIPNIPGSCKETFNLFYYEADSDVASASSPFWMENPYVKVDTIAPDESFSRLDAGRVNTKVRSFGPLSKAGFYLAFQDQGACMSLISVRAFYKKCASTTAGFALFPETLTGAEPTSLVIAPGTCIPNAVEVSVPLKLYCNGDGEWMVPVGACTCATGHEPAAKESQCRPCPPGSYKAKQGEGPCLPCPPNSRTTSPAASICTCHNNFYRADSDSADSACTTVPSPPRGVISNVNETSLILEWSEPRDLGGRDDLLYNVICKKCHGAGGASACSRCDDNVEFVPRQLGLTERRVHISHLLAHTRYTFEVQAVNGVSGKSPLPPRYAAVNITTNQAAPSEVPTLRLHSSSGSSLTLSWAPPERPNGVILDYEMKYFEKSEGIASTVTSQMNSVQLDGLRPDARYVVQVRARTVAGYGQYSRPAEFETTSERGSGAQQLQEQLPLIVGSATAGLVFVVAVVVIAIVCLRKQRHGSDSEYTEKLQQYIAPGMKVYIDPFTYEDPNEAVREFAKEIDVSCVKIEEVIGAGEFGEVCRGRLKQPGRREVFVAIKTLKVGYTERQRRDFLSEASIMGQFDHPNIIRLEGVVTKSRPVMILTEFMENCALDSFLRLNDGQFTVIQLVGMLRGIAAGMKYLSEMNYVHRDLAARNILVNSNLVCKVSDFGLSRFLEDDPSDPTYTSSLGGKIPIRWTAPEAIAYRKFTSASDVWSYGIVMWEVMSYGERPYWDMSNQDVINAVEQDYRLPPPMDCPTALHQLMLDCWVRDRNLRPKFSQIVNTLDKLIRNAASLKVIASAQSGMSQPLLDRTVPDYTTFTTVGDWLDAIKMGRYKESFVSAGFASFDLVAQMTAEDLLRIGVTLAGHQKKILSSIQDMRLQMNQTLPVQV
# [5] = target: T3, Ephrin type-B receptor 3 (Homo sapiens); settings: at 10 µM
# [6] = target: T4, Ephrin type-B receptor 4 (Homo sapiens) (UniProt P54760); settings: at 1 µM
# T4 sequence (whole entry): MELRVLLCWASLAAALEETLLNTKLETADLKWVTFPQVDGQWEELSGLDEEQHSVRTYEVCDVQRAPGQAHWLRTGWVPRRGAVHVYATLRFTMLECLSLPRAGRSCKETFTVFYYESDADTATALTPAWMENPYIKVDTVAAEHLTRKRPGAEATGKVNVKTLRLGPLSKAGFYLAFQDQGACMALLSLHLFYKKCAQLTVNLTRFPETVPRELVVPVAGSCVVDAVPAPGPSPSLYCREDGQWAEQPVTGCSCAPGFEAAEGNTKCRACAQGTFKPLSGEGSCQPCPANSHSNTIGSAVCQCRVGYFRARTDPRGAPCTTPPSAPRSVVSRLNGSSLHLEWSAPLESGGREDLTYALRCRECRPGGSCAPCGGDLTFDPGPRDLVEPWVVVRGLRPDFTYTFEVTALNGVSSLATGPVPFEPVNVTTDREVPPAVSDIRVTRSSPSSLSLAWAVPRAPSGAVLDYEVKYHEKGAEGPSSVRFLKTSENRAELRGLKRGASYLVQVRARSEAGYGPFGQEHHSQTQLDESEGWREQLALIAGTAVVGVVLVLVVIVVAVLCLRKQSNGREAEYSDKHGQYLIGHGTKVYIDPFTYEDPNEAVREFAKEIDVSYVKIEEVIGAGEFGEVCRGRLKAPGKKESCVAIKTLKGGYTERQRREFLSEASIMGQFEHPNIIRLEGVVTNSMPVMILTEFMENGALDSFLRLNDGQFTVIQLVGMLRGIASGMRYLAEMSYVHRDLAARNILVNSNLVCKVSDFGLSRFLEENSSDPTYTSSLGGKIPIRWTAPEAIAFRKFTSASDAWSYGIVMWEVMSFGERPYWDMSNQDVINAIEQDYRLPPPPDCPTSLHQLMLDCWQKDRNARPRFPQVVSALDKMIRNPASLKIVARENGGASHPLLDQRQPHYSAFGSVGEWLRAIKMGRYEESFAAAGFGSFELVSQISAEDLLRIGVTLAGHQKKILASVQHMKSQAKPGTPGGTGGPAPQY
# [7] = target: T4, Ephrin type-B receptor 4 (Homo sapiens); settings: at 10 µM
# [8] = target: Receptor tyrosine-protein kinase erbB-4 (Homo sapiens) (UniProt Q15303); settings: at 1 µM
# [9] = target: Receptor tyrosine-protein kinase erbB-4 (Homo sapiens) (UniProt Q15303); settings: at 10 µM
# [10] = target: Focal adhesion kinase 1 (Homo sapiens) (UniProt Q05397); settings: at 1 µM
# [11] = target: Focal adhesion kinase 1 (Homo sapiens) (UniProt Q05397); settings: at 10 µM
# [12] = target: Fibroblast growth factor receptor 1 (Homo sapiens) (UniProt P11362); settings: at 1 µM
# [13] = target: Fibroblast growth factor receptor 1 (Homo sapiens) (UniProt P11362); settings: at 10 µM
# [14] = target: Fibroblast growth factor receptor 2 (Homo sapiens) (UniProt P21802); settings: at 1 µM
# [15] = target: Fibroblast growth factor receptor 2 (Homo sapiens) (UniProt P21802); settings: at 10 µM
# [16] = target: Fibroblast growth factor receptor 3 (Homo sapiens) (UniProt P22607); settings: at 1 µM
# [17] = target: Fibroblast growth factor receptor 3 (Homo sapiens) (UniProt P22607); settings: at 10 µM
# [18] = target: Fibroblast growth factor receptor 4 (Homo sapiens) (UniProt P22455); settings: at 1 µM
# [19] = target: Fibroblast growth factor receptor 4 (Homo sapiens) (UniProt P22455); settings: at 10 µM
# [20] = target: Tyrosine-protein kinase Fer (Homo sapiens) (UniProt P16591); settings: at 1 µM
# Chain of Tyrosine-protein kinase Fer (Homo sapiens) (P16591 whole entry, looked up): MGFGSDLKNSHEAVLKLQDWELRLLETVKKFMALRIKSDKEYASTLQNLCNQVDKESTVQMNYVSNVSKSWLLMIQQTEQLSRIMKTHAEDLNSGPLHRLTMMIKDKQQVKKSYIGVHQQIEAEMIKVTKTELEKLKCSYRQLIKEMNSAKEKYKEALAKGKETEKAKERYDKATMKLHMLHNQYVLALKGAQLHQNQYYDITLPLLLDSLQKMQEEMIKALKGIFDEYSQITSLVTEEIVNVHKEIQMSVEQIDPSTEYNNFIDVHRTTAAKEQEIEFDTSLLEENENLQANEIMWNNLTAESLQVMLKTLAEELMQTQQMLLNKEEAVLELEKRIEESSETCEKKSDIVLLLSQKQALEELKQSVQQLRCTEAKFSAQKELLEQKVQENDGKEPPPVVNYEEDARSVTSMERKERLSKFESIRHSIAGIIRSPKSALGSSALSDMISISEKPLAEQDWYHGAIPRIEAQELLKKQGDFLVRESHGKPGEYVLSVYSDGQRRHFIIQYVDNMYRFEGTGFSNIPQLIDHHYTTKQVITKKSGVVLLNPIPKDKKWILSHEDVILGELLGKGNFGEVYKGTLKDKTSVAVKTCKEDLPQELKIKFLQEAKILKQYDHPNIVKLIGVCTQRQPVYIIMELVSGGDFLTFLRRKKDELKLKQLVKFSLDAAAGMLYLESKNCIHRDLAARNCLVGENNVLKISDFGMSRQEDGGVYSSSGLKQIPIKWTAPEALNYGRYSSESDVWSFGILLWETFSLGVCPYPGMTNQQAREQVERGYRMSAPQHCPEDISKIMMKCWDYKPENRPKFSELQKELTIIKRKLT
# Chain of Fibroblast growth factor receptor 4 (Homo sapiens) (P22455 22-802 limits assumed): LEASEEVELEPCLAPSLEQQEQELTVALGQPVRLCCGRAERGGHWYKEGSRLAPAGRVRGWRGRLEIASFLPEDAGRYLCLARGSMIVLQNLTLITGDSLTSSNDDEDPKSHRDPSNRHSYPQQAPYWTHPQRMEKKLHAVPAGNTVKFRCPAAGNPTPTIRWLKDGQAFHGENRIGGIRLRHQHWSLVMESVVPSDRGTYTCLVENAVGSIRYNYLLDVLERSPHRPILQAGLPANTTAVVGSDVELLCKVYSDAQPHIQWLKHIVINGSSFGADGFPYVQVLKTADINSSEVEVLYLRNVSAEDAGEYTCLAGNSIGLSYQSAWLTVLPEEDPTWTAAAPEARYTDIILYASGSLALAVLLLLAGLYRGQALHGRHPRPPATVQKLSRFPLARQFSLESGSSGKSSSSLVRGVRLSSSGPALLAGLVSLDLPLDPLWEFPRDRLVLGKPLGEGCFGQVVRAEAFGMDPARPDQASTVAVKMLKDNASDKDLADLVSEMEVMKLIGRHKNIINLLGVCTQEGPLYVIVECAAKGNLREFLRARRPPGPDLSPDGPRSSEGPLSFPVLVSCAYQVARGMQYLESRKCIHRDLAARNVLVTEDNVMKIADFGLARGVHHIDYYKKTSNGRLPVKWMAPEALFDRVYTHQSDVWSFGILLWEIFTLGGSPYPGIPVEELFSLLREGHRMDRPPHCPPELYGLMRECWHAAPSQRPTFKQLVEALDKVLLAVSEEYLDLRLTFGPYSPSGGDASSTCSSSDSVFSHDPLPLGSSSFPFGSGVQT
# Chain of Receptor tyrosine-protein kinase erbB-4 (Homo sapiens) (Q15303 whole entry): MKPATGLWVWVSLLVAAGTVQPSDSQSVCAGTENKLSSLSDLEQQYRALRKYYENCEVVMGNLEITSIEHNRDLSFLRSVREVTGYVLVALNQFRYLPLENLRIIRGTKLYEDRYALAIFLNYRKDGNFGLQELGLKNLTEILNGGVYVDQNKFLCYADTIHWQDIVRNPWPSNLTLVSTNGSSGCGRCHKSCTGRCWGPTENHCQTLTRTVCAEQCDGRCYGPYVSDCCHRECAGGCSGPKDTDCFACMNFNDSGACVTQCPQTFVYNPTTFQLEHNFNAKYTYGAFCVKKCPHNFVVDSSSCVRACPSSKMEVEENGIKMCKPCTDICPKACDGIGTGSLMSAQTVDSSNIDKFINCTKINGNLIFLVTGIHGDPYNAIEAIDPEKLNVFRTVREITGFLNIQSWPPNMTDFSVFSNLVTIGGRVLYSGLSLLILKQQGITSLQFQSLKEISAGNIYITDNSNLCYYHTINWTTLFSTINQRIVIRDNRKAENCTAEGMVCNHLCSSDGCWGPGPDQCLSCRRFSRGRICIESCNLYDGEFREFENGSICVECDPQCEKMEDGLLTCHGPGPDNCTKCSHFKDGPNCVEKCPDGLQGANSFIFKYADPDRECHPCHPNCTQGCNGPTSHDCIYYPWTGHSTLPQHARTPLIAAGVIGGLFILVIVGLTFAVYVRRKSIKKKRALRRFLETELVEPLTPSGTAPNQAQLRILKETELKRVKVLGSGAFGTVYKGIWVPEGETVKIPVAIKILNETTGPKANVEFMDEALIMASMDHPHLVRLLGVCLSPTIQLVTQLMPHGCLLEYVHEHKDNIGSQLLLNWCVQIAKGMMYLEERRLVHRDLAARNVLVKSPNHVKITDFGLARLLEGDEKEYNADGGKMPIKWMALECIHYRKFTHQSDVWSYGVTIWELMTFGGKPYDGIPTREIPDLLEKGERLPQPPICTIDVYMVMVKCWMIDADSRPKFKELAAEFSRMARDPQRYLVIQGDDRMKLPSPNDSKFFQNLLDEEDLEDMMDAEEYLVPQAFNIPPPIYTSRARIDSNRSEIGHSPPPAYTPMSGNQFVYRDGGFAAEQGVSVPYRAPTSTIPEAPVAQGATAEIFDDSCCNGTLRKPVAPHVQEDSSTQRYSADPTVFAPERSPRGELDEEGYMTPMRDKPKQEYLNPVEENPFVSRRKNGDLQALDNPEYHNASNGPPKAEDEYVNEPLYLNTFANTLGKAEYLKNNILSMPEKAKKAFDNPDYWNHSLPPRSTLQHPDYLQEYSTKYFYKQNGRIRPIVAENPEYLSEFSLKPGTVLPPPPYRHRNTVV
# Chain of Focal adhesion kinase 1 (Homo sapiens) (Q05397 2-1052 limits assumed): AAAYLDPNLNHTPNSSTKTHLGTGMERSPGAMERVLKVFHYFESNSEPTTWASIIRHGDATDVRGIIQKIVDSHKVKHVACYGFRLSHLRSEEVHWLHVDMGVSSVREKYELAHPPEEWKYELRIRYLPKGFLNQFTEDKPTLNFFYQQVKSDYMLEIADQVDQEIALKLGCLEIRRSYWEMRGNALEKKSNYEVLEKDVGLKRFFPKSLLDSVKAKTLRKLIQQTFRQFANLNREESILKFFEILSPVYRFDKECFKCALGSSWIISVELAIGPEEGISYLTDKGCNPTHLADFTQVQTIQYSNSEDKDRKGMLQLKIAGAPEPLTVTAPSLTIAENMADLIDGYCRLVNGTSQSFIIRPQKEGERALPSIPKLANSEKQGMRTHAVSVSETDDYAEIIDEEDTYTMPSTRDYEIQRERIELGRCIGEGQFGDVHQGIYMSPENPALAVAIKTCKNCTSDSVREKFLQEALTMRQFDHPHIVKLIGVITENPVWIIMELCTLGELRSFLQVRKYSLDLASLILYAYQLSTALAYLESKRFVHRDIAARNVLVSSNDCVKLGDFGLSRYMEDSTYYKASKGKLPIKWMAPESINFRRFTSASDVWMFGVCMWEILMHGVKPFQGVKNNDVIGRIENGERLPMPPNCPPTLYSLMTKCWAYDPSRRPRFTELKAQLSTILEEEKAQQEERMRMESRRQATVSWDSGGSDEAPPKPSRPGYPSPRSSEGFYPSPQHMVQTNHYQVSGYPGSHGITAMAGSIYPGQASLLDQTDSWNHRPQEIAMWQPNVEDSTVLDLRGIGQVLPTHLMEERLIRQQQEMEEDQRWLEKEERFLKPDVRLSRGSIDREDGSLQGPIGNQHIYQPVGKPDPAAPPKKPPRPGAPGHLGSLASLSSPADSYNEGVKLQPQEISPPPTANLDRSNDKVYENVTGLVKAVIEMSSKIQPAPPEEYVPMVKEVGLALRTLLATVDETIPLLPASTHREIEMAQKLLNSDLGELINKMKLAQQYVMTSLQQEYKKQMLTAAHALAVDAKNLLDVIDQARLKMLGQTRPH
# Chain of Fibroblast growth factor receptor 2 (Homo sapiens) (P21802 22-821 limits assumed): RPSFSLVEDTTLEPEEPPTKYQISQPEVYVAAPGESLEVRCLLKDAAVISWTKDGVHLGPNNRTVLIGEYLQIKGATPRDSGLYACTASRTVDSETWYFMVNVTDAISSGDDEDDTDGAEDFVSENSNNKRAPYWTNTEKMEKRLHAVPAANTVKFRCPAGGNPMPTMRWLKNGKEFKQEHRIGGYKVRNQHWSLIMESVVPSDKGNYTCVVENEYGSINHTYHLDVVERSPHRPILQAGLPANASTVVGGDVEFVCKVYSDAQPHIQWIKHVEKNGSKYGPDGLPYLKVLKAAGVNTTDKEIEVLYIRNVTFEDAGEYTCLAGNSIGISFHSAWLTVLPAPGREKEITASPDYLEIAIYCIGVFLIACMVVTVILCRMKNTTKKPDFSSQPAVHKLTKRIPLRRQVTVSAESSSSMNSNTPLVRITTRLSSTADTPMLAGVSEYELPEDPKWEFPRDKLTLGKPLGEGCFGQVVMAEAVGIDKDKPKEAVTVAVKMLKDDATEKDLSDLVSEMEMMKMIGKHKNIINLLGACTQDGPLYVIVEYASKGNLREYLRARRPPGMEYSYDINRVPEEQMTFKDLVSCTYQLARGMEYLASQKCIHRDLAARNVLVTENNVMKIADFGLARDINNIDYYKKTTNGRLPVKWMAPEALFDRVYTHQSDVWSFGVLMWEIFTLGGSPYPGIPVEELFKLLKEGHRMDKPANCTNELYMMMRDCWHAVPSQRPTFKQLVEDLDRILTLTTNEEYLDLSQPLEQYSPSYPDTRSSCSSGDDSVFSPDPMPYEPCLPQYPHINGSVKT
SMILES,residual activity [1] [%],residual activity [2] [%],residual activity [3] [%],residual activity [4],residual activity [5] [%],residual activity [6] [%],residual activity [7] [%],residual activity [8] [%],residual activity [9] [%],residual activity [10] [%],residual activity [11] [%],residual activity [12] [%],residual activity [13] [%],residual activity [14] [%],residual activity [15] [%],residual activity [16] [%],residual activity [17] [%],residual activity [18] [%],residual activity [19] [%],residual activity [20] [%]
Cn1cc(/C=C2\C(=O)Nc3ccc(S(N)(=O)=O)cc32)c2ccccc21,21,73,49,100% (inactive),117,57,11,94,85,103,42,19,5,10,3,17,14,118,69,35
COc1ccc(S(=O)(=O)N(CCO)c2ccccc2CN(C)C/C=C/c2ccc(Cl)cc2)cc1,90,115,120,112% (inactive),107,86,79,110,77,93,70,108,64,110,81,125,89,129,92,94
Nc1ccc2ncnc(NCCc3ccc(Oc4ccccc4)cc3)c2c1,96,111,93,105% (inactive),98,96,98,33,2,106,94,92,28,77,48,54,33,107,80,93
CCOc1cc2ncnc(Nc3cccc(Br)c3)c2cc1OCC,5,46,0,108% (inactive),126,19,-1,10,-4,139,79,66,18,98,88,92,85,111,92,116
Oc1n[nH]c2nnc(-c3c(-c4ccccc4)nn4ccccc34)cc12,83,123,128,109% (inactive),103,86,80,92,75,98,91,108,92,95,91,97,102,115,90,96
O=C1c2ccccc2-[n+]2ccc3c([nH]c4ccccc43)c21,85,114,116,100% (inactive),96,92,84,69,67,95,90,100,78,107,84,96,114,109,97,92
Oc1ccc(Nc2nc(-c3ccc(Cl)cc3)cs2)cc1,78,108,109,88% (inactive),95,109,92,132,128,108,94,128,86,119,93,132,137,125,118,94
